About 3,200 (25%) of roughly 13,000 compounds showed an effect of 50% or more. This is one part of the list.

The subject of this test is P. falciparum stage V gametocytes. Also on record: BacTiter-Glo ATP luminescence viability of purified stage V gametocytes in 384-well plates, per cent inhibition versus DMSO. The note with it: 48 h, 5 µM; inhibitor.
Regarding `O=C(NCCCCN1CCC(c2nc3ccccc3s2)CC1)c1cc2ccccc2[nH]1` [TCMDC-132779], the “% Inhibition” value is on record as 6.014%.
With `CCCCc1cc(Cc2cnc(N)nc2N)cc(OC)c1OC` [TCMDC-137876], the “% Inhibition” value is reported as -18.26%.
As for `Cc1cc(NCCc2ccccc2)nc(/N=C(\N)Nc2ccccc2Cl)n1` [TCMDC-138370], the “% Inhibition” value is 92.38%.
Then `Cc1ccc(C(=O)Nc2ccc(Cl)c(N3CCN(CCc4ccccc4)CC3)c2)cc1` [TCMDC-133536], with -30.75%; and `COC(=O)C(NC(=O)c1ccc(-c2ccc(-c3nc4ccccc4[nH]3)s2)cc1)c1ccc(O)cc1` (stereo not drawn) [TCMDC-132371], with -16.97%.
Then `CCOc1cc(C)c(C2CCN(CCCCNC(=O)c3ccc(NC(=O)c4ccc(Cl)cc4)cc3)CC2)cc1C` [TCMDC-138282], with 41.56%; and `Clc1ccc2c(NCc3ccccn3)ccnc2c1` [TCMDC-125103], with 3.053%.
Then `CC(=O)CSC(C=Cc1ccc(N(C)C)cc1)=Nc1ccccc1` [TCMDC-137558], with -4.21%; and `CC(=O)C1(c2ccccc2)CCN(CCC2(c3ccc(Cl)c(Cl)c3)CN(C(=O)C3CCCC3)CCO2)CC1` (centres unmarked) [TCMDC-135325], with -42.49%; and `COc1cc(Nc2ccnc3cc(-c4nccs4)ccc23)ccc1OCCCc1nc2ccccc2[nH]1` [TCMDC-138339], with -6.497%.
As for `O=C(Nc1ccc(CN2CCCCC2)cc1)c1ccc(COc2ccc([N+](=O)[O-])cc2)o1` [TCMDC-123727], the “% Inhibition” value was -23.78%.
For `Clc1cc(Nc2ccnc3ccc(Br)cc23)ccc1Oc1ccc2ccccc2c1Cl` [TCMDC-124239] the value was 37.87%; for `CN(CCN1CCC(c2c[nH]c3ccccc23)CC1)C(=O)OCCCCCNC(=O)/C=C/c1ccc(Cl)c(Cl)c1` [TCMDC-139374], -36.9%.
With `CCN(CC)CCOC(=O)c1ccc(NC(=O)c2cc(-c3ccc(C)cc3)nc3ccccc23)cc1` [TCMDC-124019], the “% Inhibition” value came to 1.245%.
For `FC(F)(F)c1ccc2nccc(NCc3ccccc3)c2c1` [TCMDC-138259] the value was -8.95%.
Take `CN(CCCCCN1CCC(NC(=O)Nc2ccc(Oc3ccccc3)cc2)C1)C(=O)/C=C/c1ccc(Cl)c(Cl)c1` (centres unmarked) [TCMDC-139532]: the “% Inhibition” value is listed as -7.519%.
Take `CN1CCC(C(=O)N(Cc2ccc(-c3ccc(CNCCc4ccccc4)cn3)cc2)C2CCN(Cc3ccccc3)CC2)CC1` [TCMDC-141552]: the “% Inhibition” value was determined as 110.4%.
For `COc1ccc(CNCc2ccsc2)cc1-c1ccc(S(=O)(=O)NCCN2CCCC2)c(C)c1` [TCMDC-132225] the value was 105.9%; for `Oc1c(CN2CCC(Cc3ccccc3)CC2)cc(Cl)c2cccnc12` [TCMDC-124594], 97.81%; for `CCOc1c(C)cc(C(F)(F)F)cc1CNCCCNc1cc(=O)c2ccccc2[nH]1` [TCMDC-141046], -34.36%.
On to `COCCNCc1ncsc1-c1ccc2c(Nc3cc(O)c(Cl)cc3F)ccnc2c1` [TCMDC-138441], for which the “% Inhibition” value came out at 3.438%.
`CC(C)(Oc1ccc(Cl)cc1)C(=O)NCCC1CCN(CCCCCNC(=O)/C=C/c2ccc(Cl)c(Cl)c2)CC1` [TCMDC-140004]: the “% Inhibition” value is 87.45%.
As to `CCOC(=O)c1ccc(NC(=O)N[C@@H](Cc2ccc(O)cc2)C(=O)NC2CCN(Cc3ccc4c(c3)OCO4)CC2)cc1` [TCMDC-135257], the “% Inhibition” value is reported as -19.76%.
Then `CCC(C)(C)n1c(C)cc2c3c(N)nc(N)nc3ccc21` [TCMDC-137307], with 10.01%; and `Cc1nc2nc(N)nc(N)c2c(C)c1Cc1cccc(C(N)=O)c1` [TCMDC-137643], with 17.6%.
For `Cc1cc(N)c2cc(NC(=O)c3ccc4ccccc4c3)ccc2n1` [TCMDC-139362] the value was 110.4%; for `CCNC[C@H]1CCCN1CCOc1ccc(-n2cnc3cc(-c4ccc(Cl)cc4)sc3c2=O)cc1OC` [TCMDC-134841], 68.56%.
For the molecule `Cc1nc(-c2cccc(Nc3nccc(NCC(O)c4ccccc4C)n3)c2)cs1` (centres unmarked) [TCMDC-136567], the “% Inhibition” value was determined as -8.142%.
For `CCCCC1=CC2C(=O)C(C(=O)OC)=CN=C2C=C1OCc1ccccc1` (centres unmarked) [TCMDC-137492], the “% Inhibition” value was 62.56%.
For `O=C(NC1CCC(CN2CCC(c3c[nH]c4ccccc34)CC2)CC1)c1csc(-c2cccc(Cl)c2Cl)n1` (centres unmarked) [TCMDC-140351], the “% Inhibition” value is listed as -28.23%.
Take `CCCCCc1cc(O)c2c(c1)OC(C)(C)CC2C1=CCN(Cc2cccnc2)CC1` (stereo not drawn) [TCMDC-131417]: the “% Inhibition” value is given as -23.46%.
For `COc1ccccc1C1CCN(CCCCNC(=O)c2ccc(/C=C/c3cc(Cl)cc(Cl)c3)cc2)CC1` [TCMDC-138241] the value was 103.9%; for `O=C(NCc1ccc(Cl)cc1)c1ccc(CN2CCCN(CC3CCCCC3)CC2)cc1` [TCMDC-136441], -2.203%; for `CN(C)c1nc2cc(-n3cnc4cc(-c5ccc(Cl)cc5)sc4c3=O)ccc2n1CCCN1CCCCC1` [TCMDC-138925], 34.32%.
Then `CN1CCCN(Cc2ccc(-c3cccc(NC(=O)c4ccc(C#N)cc4)c3)cc2)CC1` [TCMDC-132637], with 9.146%.
As for `O=C(Nc1cccc(CN2CCCN(Cc3cccnc3)CC2)c1)c1cc2ccccc2s1` [TCMDC-141868], the “% Inhibition” value came out at 50.41%.
`COc1ccc2nccc([C@@H](O)CN3CCC(NCc4cc5cc(C)ccc5s4)CC3)c2c1` [TCMDC-140682]: the “% Inhibition” value is recorded as 12.73%.
Then `COc1ccc(OC)c(-c2ccc(=O)n(CC(=O)Nc3cccc4ccccc34)n2)c1` [TCMDC-125146], with 85.63%; and `O=C(Nc1cccc(-c2cccc(F)c2)c1)C1CCN(Cc2ccc(O)cc2)CC1` [TCMDC-124688], with 48.55%.
Then `Oc1cccc(CCNCCCCCCNCCc2ccc(Cl)cc2)c1` [TCMDC-131285], with 116.7%; and `CC(C)(C)CCN1CCC(CNC(=O)c2cc(-c3cccc(Cl)c3)cs2)C1` (stereo not drawn) [TCMDC-134426], with 39.67%; and `Cc1cc(C(=O)Nc2ccc(-c3nc4ccccc4[nH]3)cc2)ccc1[N+](=O)[O-]` [TCMDC-123604], with 62.44%.
Then `Fc1ccc(Nc2ccnc3cc(-c4ccc(CN5CCOCC5)o4)ccc23)c(Cl)c1` [TCMDC-138450], with -9.806%; and `Cc1[nH]n(-c2cccc(C(F)(F)F)c2)c(=O)c1-c1ccc(Cl)cc1` [TCMDC-124050], with 16.03%.
As to `CCC[C@@H]([C@@H](CC1CCCCC1)C(=O)N[C@H](C(=O)Nc1nccs1)[C@H](C)O)N(O)C=O` [TCMDC-138142], the “% Inhibition” value was found to be -26.13%.
For `O=C(Nc1ccc(Cl)c(Cl)c1)Nc1ccc2nccc(N3CCNCC3)c2c1` [TCMDC-139452], the “% Inhibition” value turned out to be -0.1389%.
Then `CCN=C1NC2=C(CC(C(C)(C)C)CC2)C2(CCC(C(C)(C)C)CC2)S1` (centres unmarked) [TCMDC-131288], with 95.02%; and `Nc1nc(N)c2c(ccc3c2cnn3Cc2cccnc2)n1` [TCMDC-131932], with 23.15%.
For `CN(c1ccc(NC(=O)c2cccc(F)c2)cc1)C1CCCN(Cc2cccc(O)c2)C1` (stereo not drawn) [TCMDC-134957] the value was -38.33%; for `COc1cc(OC)c(NC(=O)C2c3ccccc3C(=O)N(C)C2c2cccs2)cc1Cl` (stereo not drawn) [TCMDC-125447], 95.47%; for `Oc1ccc(Cl)cc1CN1CCCC(COC(c2ccc(F)cc2)c2ccc(F)cc2)C1` (centres unmarked) [TCMDC-136034], 8.672%.
For `O=C(NCCCCN1CCC(O)(c2ccc(Cl)cc2)CC1)c1ccc(Br)cc1` [TCMDC-131982] the value was -5.43%; for `CN(C)Cc1cccc(-c2ccc(NC(=O)c3ccc4c(=O)n(C5CCCCC5)cnc4c3)cc2)c1` [TCMDC-132367], -36.18%; for `CC(C)CNCc1ccc(-c2cccc(CN(C(=O)NCCc3ccccc3)C3CCN(Cc4ccccc4)CC3)c2)cc1` [TCMDC-140615], 77.17%.
In the case of `O=C(Nc1ccc(-c2csc(-c3nc4ccccc4[nH]3)c2)cc1)Nc1ccsc1` [TCMDC-133207], the “% Inhibition” value is given as -12.45%.
For `Cc1cc2nc(-c3ccc(OCC(=O)NCc4cccc(C(F)(F)F)c4)cc3)[nH]c2cc1C` [TCMDC-140439] the value was -1.946%; for `CS(=O)(=O)c1ccc(CCNCc2ccc(-c3ccc(CN(C(=O)C4CC(=O)c5ccccc54)C4CCN(Cc5ccccc5)CC4)cc3)nc2)cc1` (centres unmarked) [TCMDC-141605], 41.88%; for `CCCCc1cc(=O)oc2cc(C)cc(OCc3ccccc3F)c12` [TCMDC-125642], 42.72%.
For the molecule `O=C(NC1CCN(Cc2ccccc2)CC1)c1ccc(-c2nc3cc(F)c(F)cc3[nH]2)s1` [TCMDC-140452], the “% Inhibition” value worked out at 7.821%.
Take `Cc1ccc(Oc2ncccc2C(=O)Nc2cccc3cccnc23)c(C)c1` [TCMDC-125499]: the “% Inhibition” value is -13.13%.
Then `COc1ccc(-c2cn3c(C(=O)Nc4ccccc4Cl)c(-c4ccccc4)c4c3n2CCCC4)cc1` [TCMDC-125125], with -39.86%; and `O=C(Nc1cccc(CN2CCCN(Cc3cccc(O)c3)CC2)c1)c1ccc2ccccc2c1` [TCMDC-141855], with 21.81%.
Then `Cc1nc(N=C(N)N)nc2cc3c(cc12)CCC3` [TCMDC-141187], with 84.12%; and `O=C(/C=C/c1ccsc1)N1CCC(CCN2CCC(c3c[nH]c4ccccc34)CC2)CC1` [TCMDC-140263], with 102.1%.
For `CC1CN(CC(O)Cn2c3ccc(Br)cc3c3cc(Br)ccc32)CC(C)O1` (stereo not drawn) [TCMDC-124072], the “% Inhibition” value is listed as 94.88%.

A word on the % Inhibition: it is the relative decrease from the control value, in per cent.
